Screening results as filed in PubChem.
HCMV antiviral: inhibitors of human cytomegalovirus. HFF cells, HCMV-luciferase reporter, 72 h; stronger effect = lower value. activity change, negative = inhibition, % at 57.5 µM. actives 4.5% (n = 410,000). AID 1259415; in the data active = activity change below about -60%; inconclusive = no clear call, values can overlap the other calls; inactive = above about -39%
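Human foreskin fibroblasts infected with luciferase-reporter HCMV at MOI 1 PFU/cell, compounds at two doses. Luciferase measured 72 h post infection; normalized to buffer-only basal and Salinomycin (10uM) controls.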
HCV inhibitor: blocks hepatitis C virus. Huh7.5.1 HCVcc-Cre infection, luciferase reporter, 44 h. actives 3.4% (n = 340,000). Potency, µM (highest dose often 41.8 µM), inactives show at the highest dose activity change, negative = inhibition, hits mostly inhibitors; note: potency is the fitted concentration of half-maximal effect
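Antiviral activity was scored by luciferase reporter output from cells infected with HCVcc-Cre (~0.5 moi) in presence of compound, 44 h infection period, cells seeded 1,000/well 4 h prior.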
FMDV inh: blocks foot and mouth disease virus; FMDV antiviral cell-based qHTS; Potency, µM (highest dose often 57.9 µM), for the others: at the top dose activity change, negative = inhibition, actives largely listed as inhibitors; actives 1.2% (n = 410,000); AID 1159524; calls by dose curve; tested in HEK293T cells; note: read-out not given here; potency is the fitted concentration of half-maximal effect; nearly all actives have a fitted effect of over 45% in size
AmpC inh detg: blocks E. coli AmpC beta-lactamase in detergent assay. actives 0.041% (n = 370,000). Potency, µM (highest dose often 114 µM), without a hit: at the highest dose activity change, negative = inhibition, hits mostly inhibitors. AmpC hydrolysis of nitrocefin, absorbance 480 nm, 0.01% Triton;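 note: potency is the fitted concentration of half-maximal effect; 0% = no-compound wells and -100% = no-enzyme wells; nearly all actives have a fitted effect of over 25% in size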
Target sequence (P00811 whole entry, looked up): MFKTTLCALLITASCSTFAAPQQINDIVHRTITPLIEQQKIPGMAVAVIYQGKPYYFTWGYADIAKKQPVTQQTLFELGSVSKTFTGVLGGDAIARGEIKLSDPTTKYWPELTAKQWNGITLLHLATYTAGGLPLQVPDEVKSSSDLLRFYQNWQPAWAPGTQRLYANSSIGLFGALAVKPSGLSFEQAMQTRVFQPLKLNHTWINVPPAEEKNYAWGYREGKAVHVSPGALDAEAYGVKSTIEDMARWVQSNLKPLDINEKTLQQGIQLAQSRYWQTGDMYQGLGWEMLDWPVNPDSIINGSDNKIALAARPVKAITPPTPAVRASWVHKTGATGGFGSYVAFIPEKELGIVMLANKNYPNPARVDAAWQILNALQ
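20 mM phosphate pH 7.0 + 0.01% (detergent screen) or 0.0001% Triton X-100; 5.3 nM AmpC reagent; cpd preinc 15 min RT; nitrocefin (800 uM stock) to start; A480 q20 s × 4 min; Activity was normalised to no-enzyme and no-compound control wells.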
AmpC no deterg: inhibitors of E. coli AmpC beta-lactamase without detergent; Potency, µM (titrated, usually from 57.1 µM), without a hit: top-dose activity change, negative = inhibition, most hits filed as inhibitors; AID 485341; AmpC nitrocefin hydrolysis, absorbance 480 nm, 0.0001% Triton; P00811; actives 0.52% (n = 330,000);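 note: potency is the fitted concentration of half-maximal effect; plate controls were no compound for no effect and no enzyme for full effect; nearly all actives have a fitted effect of over 20% in size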
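20 mM phosphate pH 7.0 + 0.01% (detergent screen) or 0.0001% Triton X-100; 5.3 nM AmpC reagent; cpd preinc 15 min RT; nitrocefin (800 uM stock) to start; A480 q20 s × 4 min; Activity was normalised to no-enzyme and no-compound control wells.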
* marks the source's active call; other numbers are inactive results; ? = inconclusive; nt = not tested or not shown; [ ] = another dose, or the depositor's remark. Shown are actives, neighbours in structure and some others; about 7.3% of the full set was active somewhere. Unless noted, calls come from the whole dose curve; as a rule, active = well fitted curve in the direction sought with a large enough effect; inconclusive = small, poorly fitted or top-dose-only effect, or another doubt; inactive = no such curve, though single readings can be large; an effect the other way counts as inactive or inconclusive. Unless noted, % is set by controls: 0 for no effect and ±100 for the full control effect.

SMILES	HCMV antiviral	HCV inhibitor	FMDV inh	AmpC inh detg	AmpC no deterg
CCN(CC(=O)Nc1ccc(NC(C)=O)cc1)C(=O)c1ccc(COc2ccccc2)o1	0	-6%	-19%	-5%	-28%
COc1ccc(-c2nc(SCC(=O)NCCCc3ccccc3)n[nH]2)cc1	-67*	nt	-10%	10%	nt
COc1ccccc1C(=O)NC(=S)Nc1ccc(Cc2ccncc2)cc1	-76*	?	-16%	4%	21%
COc1ccccc1Nc1ncnc2sccc12	-10	-6%	-12%	-1%	-9%
O=C1CN(/N=C/c2ccc([N+](=O)[O-])o2)C(=O)N1	-15	25µM*	-33%	-8%	-20%
COc1cccc2c1-c1c(O)cccc1C2=O	-3	1%	-9%	-12%	-18%
COc1cccc(NC(=O)CSc2nc3ccccc3nc2N2CCCC2)c1	?	10µM*	3%	?	-18%
O=c1c2ccccc2nc(/C=C/c2cccc([N+](=O)[O-])c2)n1CCCO	?	-12%	-17%	nt	nt
Cn1c(CNc2cccc(Cl)c2)nnc1SCC(=O)OC1CCCCC1	-80*	3%	-25%	?	29%
O=C(CN(C(=O)c1csnn1)c1ccc(F)c(Cl)c1)NC1CCCC1	21	-7%	11%	?	-4%
CNC(=O)C1CCC(Cn2c(=O)c3sccc3n(CC(=O)NCc3ccc(OC)cc3)c2=O)CC1 (stereo not given)	19	nt	-3%	11%	nt
COc1cc(/C=C2/SC(=S)N(Cc3ccccc3)C2=O)ccc1OS(C)(=O)=O	-69*	?	8%	-12%	-28%
CCCCNc1c(-c2ccc(OC)c(Sc3ccc(OC)cc3)c2)nc2ccccn12	nt	10µM*	-27%	-7%	-5%
CCOc1nc2c(c(=O)n(C)c(=O)n2C)n1Cc1ccccc1Cl	-93*	?	-15%	?	-16%
COc1ccc(CCNC(=O)Cn2c(=O)nc(-c3ccccc3F)c3cc(Cl)ccc32)cc1OC	157	nt	24%	13%	nt
CC(=O)c1cccc(NC(=O)NC2CC3CCCC(C2)N3CC(C)C)c1 (stereo not given)	39	-6%	17%	-7%	-18%
COC(=O)c1cc2sc(C)cc2n1CC(=O)Nc1ccc(C)cc1Cl	-24	nt	-5%	1%	nt
Cc1ccc(C(=O)Nc2cc3ccccc3oc2=O)cc1	-67*	-16%	2µM*	2%	-10%
O=C(Nc1ccc(Cl)c(Cl)c1)N(Cc1c[nH]c2ccccc12)C1CCCCC1	48	nt	59%	-5%	nt
COC(=O)[C@]12C[C@H](CC(=O)NCC3CCCCC3)C(=O)N(CCC3=CCCCC3)C1=C[C@H](C(C)(C)C)O[C@@H]2C	1	nt	nt	nt	nt
COc1ccc(CNC(=O)c2cn(Cc3ccc(S(=O)(=O)N(C)C)cc3)c(=O)s2)cc1	-81*	nt	?	nt	nt
COc1cccc2nc3c(C(=O)NCCN(C)C)cccc3cc12	-101*	?	0%	nt	nt
CCc1ccc(S(=O)(=O)Nc2cc3c(cc2C)n(C)c(=O)c(=O)n3C)cc1	6	nt	11%	0%	nt
CCCCCCCC1=NN(c2ccc(S(=O)(=O)O)cc2)C(=O)C1N=O (stereo not given)	-19	nt	10%	nt	nt
COc1cccc(OC)c1CN1CCC2(CCC(CNC(=O)c3ccccc3)O2)CC1 (stereo not given)	nt	nt	-11%	nt	nt
SMILES	HCMV antiviral	HCV inhibitor	FMDV inh	AmpC inh detg	AmpC no deterg
COc1ccc(C(=O)Oc2cccc(Nc3ncnc4ccccc34)c2)cc1OC	-18	?	20µM*	-11%	47%
CCOC(=O)N1CCN(S(=O)(=O)c2ccc(C)c([N+](=O)[O-])c2)CC1	-62*	-12%	-21%	8%	46%
CCC(=O)NC(=S)NNC(=O)c1ccc(OC)cc1	-25	?	nt	56µM*	-44%
Brc1ccc(OCc2ccccc2)c(CNCC2CCCO2)c1 (stereo not given)	-12	-5%	-16%	0%	2%
CCn1cc(C(=O)OCC(=O)NCc2ccccc2Cl)c(=O)c2ccc(C)nc21	-102*	-13%	-23%	-13%	-9%[11.4 µM]
Cc1cc(SCC(=O)c2cccs2)nc2c(C)cccc12	4	-13%	73%	?	-33%
CC(C)CN(CCCNC(=O)c1cc(=O)[nH]c2ccc(S(=O)(=O)N3CCCC3)cc12)CC(C)C	-68*	nt	-14%	-3%	nt
Clc1ccc2nc(N3CCCCC3)[nH]c2c1	224	?	0%	-2%	-14%
Cc1cc(C)n(CCC(=O)NCC2Cc3cc(Cl)cc(-c4cnccn4)c3O2)n1 (stereo not given)	nt	nt	-5%	nt	nt
Brc1ccc2ncnc(NCc3ccco3)c2c1	-87*	25µM*	14µM*	-4%	-29%
CN1C(=O)C(=Cc2cccnc2)C(=O)N(C)C1=O	35	20%	0%	-1%	-6%
COc1ccccc1-n1cnc2c(c1=O)c1nc3ccccc3nc1n2-c1ccc(C)cc1	-87*	?	-15%	-9%	-11%
COC(=O)Nc1nc2ccc(C(=O)c3ccccc3)cc2[nH]1	nt	nt	29%	nt	nt
O=c1cc(-c2ccccc2Cl)oc2c([N+](=O)[O-])c(O)cc(O)c12	-72*	5%[8.37 µM]	-12%	-2%	-18%
CCOc1ccc2ncc(S(=O)(=O)c3ccccc3)c(N3CCN(c4ccc(OC)cc4)CC3)c2c1	5	?	-27%	2%	-16%
COc1ccc(CN2C(=O)NC(=O)/C(=C\c3ccco3)C2=O)cc1	-16	18%	-29%	?	-51%
O=Cc1cn(Cc2ccccc2F)c2ccccc12	-92*	15%	-8%	-6%	-12%
Oc1ccccc1-c1nc(NCc2ccccc2)c2ccccc2n1	-31	11µM*	-16%	-2%	-44%
CCCC(=O)NC(c1ccc(OC)cc1)c1c(O)ccc2ccccc12 (stereo not given)	27	?	-10%	0%	-47%
Cc1ccc(NC(=O)CN(C)C(=O)c2ccc3[nH]c4c(c3c2)CC(C)CC4)cc1 (stereo not given)	-29	?	-17%	-8%	13%
COc1ccc(NC(=O)C2CCCN2S(=O)(=O)c2ccc(C)cc2)cc1 (stereo not given)	8	4%	-1%	1%	-13%
S=C(NCCNC(=S)Nc1ccccc1Cl)Nc1ccccc1Cl	?	?	24%	1%	-45%
